Targets with a hit are over-represented here; the source holds about 7,900 in all. About 0.6% of all pairs of compound and target were hits.
Each target was assayed with c1cn2cc(-c3ccc4cn[nH]c4c3)nc(Nc3ccc(N4CCOCC4)cc3)c2n1 [entospletinib] (assay: log2 fold change, soluble protein after heating vs DMSO (PISA); higher = thermal stabilisation; K562 cells, 10 uM, 30 min; active = over 0.2 and 3.5 SD of the protein, either way, in both replicates (recomputed)).
In short: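 For each measurement, 10 μM compound was applied for 30 min to K562 cells at 2×10^6 cells/mL. Aliquots were heated for 3 min across 48°C-58°C, pooled, and extracted in PBS with 0.5% NP-40 at 4°C; the supernatant after 21,000xg for 90 min was soluble protein. This was quantified by TMTpro 16plex LC-MS/MS with channel sums equalised, and thermal stability was reported relative to control samples from duplicates, on a log2 fold-change scale.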

Chain of UniProt Q14157 (Q14157 whole entry, looked up): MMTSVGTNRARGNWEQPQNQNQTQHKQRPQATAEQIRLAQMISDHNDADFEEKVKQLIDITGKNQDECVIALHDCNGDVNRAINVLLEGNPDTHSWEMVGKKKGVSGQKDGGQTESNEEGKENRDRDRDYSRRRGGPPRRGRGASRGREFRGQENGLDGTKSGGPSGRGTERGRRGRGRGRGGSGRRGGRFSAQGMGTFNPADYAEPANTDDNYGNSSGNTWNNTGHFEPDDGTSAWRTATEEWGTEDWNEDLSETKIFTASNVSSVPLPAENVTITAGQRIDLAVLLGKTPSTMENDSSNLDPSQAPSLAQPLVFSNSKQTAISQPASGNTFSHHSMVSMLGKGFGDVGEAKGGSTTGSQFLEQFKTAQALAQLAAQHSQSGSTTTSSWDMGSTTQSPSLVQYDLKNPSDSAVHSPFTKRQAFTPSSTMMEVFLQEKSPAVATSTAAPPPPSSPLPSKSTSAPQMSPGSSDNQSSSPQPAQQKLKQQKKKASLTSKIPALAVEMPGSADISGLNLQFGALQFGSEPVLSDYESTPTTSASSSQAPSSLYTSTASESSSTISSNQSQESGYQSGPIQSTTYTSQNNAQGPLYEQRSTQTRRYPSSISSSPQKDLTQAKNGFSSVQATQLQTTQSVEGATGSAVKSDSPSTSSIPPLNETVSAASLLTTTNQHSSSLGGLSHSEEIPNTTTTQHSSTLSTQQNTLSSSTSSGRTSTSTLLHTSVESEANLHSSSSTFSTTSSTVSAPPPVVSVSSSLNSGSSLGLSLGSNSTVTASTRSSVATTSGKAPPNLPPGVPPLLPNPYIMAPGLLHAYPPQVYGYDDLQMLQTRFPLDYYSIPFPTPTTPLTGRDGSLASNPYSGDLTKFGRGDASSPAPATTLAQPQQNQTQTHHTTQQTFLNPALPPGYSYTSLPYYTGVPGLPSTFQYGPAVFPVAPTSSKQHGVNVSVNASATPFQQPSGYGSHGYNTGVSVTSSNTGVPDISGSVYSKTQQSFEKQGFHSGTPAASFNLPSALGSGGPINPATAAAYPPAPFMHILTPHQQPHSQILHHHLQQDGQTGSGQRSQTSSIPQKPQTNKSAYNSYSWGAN
Chain of UniProt O14787 (O14787 whole entry, looked up): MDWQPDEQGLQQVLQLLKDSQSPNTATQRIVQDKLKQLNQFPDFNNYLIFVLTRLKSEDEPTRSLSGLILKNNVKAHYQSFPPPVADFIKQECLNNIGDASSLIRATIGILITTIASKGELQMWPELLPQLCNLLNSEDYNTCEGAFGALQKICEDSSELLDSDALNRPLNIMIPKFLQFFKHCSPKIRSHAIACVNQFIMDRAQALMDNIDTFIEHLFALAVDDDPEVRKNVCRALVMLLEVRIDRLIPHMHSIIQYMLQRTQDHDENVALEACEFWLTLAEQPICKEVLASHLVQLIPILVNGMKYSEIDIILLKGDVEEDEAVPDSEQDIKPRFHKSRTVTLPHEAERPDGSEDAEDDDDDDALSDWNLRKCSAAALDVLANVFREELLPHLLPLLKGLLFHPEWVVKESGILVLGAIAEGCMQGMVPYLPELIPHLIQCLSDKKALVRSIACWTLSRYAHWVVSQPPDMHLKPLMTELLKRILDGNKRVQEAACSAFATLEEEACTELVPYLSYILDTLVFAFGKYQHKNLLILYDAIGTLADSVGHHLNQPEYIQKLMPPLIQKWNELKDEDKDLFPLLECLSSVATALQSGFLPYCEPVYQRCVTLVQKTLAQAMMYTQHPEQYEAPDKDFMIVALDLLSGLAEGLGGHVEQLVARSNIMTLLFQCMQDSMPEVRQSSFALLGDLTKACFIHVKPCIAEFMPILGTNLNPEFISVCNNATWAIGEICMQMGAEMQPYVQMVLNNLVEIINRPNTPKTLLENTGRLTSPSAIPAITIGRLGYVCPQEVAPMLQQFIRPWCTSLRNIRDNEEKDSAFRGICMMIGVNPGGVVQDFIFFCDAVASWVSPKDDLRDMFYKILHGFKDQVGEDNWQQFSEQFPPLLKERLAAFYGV
Chain of UniProt Q9UID3 (Q9UID3 whole entry, looked up): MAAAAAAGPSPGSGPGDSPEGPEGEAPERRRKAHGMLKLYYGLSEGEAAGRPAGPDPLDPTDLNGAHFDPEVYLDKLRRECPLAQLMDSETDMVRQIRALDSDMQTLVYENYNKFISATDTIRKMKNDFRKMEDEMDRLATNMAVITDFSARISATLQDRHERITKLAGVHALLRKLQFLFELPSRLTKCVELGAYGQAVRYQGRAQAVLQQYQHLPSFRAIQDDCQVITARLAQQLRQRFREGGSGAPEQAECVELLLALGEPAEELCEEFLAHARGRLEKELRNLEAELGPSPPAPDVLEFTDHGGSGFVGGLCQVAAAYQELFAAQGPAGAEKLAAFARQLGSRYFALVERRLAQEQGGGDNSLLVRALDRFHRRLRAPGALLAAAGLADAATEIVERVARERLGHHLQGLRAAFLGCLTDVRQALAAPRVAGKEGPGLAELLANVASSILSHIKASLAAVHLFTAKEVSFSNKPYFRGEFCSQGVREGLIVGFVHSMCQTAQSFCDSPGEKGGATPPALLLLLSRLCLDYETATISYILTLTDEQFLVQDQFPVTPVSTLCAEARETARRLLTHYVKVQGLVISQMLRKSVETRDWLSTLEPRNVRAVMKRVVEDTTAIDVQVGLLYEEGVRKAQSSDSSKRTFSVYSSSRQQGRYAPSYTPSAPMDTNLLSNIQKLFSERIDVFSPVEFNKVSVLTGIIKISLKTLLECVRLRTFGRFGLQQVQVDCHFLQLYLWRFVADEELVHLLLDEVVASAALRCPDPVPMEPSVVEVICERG
Chain of UniProt P0CG48 (P0CG48 whole entry, looked up): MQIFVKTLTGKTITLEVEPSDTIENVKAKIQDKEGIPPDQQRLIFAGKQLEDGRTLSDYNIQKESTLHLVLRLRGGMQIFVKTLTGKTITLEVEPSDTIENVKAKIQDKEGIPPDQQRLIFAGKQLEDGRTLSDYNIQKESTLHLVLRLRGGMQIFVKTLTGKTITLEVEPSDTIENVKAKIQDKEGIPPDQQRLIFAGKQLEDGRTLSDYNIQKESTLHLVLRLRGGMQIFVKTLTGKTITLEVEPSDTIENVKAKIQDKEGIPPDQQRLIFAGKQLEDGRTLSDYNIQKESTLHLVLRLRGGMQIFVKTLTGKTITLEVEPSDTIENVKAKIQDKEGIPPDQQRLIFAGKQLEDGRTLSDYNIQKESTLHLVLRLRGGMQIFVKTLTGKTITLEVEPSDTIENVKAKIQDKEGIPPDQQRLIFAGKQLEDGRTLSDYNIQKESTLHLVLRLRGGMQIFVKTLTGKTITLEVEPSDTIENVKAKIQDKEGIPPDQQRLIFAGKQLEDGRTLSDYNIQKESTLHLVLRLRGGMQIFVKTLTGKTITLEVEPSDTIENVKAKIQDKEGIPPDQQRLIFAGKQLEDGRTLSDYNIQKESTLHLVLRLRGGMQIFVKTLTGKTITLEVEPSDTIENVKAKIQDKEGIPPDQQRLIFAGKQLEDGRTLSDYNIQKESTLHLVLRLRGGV
Chain of UniProt Q9BUB7 (Q9BUB7 whole entry, looked up): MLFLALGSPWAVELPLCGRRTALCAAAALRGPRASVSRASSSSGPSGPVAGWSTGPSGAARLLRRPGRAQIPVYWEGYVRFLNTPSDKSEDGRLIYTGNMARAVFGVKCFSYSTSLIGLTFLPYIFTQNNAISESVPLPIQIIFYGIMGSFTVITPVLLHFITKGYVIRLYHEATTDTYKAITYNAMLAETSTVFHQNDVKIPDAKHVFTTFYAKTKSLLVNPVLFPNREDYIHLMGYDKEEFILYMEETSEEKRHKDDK
Chain of UniProt Q99757 (Q99757 whole entry, looked up): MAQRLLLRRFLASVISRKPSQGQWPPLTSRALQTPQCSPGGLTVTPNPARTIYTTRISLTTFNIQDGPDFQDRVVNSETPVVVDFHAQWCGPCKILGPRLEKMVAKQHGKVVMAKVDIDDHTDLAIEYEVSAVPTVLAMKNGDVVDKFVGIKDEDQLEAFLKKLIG
Chain of UniProt Q5VIR6 (Q5VIR6 whole entry, looked up): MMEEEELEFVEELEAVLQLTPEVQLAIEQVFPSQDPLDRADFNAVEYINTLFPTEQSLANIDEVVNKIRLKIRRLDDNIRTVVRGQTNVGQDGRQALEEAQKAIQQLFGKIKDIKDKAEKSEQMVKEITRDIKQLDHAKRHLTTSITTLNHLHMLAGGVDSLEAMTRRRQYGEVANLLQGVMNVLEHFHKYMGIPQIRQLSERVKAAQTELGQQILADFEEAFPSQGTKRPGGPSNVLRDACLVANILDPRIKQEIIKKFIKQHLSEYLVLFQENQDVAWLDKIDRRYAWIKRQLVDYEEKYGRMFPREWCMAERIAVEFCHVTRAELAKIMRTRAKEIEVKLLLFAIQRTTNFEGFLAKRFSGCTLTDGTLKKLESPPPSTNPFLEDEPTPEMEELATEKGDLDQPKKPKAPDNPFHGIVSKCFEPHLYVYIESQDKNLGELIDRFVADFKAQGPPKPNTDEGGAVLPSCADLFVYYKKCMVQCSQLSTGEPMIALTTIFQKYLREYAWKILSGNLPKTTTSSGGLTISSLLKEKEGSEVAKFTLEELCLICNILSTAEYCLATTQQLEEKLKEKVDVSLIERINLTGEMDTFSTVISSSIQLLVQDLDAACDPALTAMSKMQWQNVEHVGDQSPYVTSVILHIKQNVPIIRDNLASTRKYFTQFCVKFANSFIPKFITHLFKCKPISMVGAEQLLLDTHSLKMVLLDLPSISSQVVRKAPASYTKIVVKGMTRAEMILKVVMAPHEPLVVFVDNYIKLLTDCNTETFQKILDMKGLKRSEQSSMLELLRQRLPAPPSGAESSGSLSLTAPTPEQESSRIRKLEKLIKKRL
Chain of UniProt Q8N2K1 (Q8N2K1 whole entry, looked up): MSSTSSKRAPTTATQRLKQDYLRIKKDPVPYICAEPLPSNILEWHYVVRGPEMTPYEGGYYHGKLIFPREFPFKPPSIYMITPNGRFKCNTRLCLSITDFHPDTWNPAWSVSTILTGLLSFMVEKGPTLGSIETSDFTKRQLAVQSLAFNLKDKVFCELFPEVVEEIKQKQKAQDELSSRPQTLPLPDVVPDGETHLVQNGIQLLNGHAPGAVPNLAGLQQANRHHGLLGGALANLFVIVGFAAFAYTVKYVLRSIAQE

log2 fold change, inactive:
XPNPEP3 (UniProt Q9NQH7) -0.025
VPS53 isoform 4 (UniProt Q5VIR6) 0.003
TRIM28 (UniProt Q13263) -0.025
TRMT2A (UniProt Q8IZ69) 0.1
VPS33A (UniProt Q96AX1) 0.099
TTC38 (UniProt Q5R3I4) -0.114
TMEM70 (UniProt Q9BUB7) -0.009
UGDH (UniProt O60701) -0.033
TMEM9B (UniProt Q9NQ34) -0.049
VTI1A (UniProt Q96AJ9) 0.013
UBC (UniProt P0CG48) 0.068
USP25 isoform 3 (UniProt Q9UHP3) 0
TTC4 (UniProt O95801) -0.002
TMEM8A (UniProt Q9HCN3) -0.002
UBAP2L isoform 1 (UniProt Q14157) -0.065
TRMT61A (UniProt Q96FX7) 0.123
WDR4 (UniProt P57081) -0.027
TMEM177 (UniProt Q53S58) 0.02
TNPO2 (UniProt O14787) -0.063
TSEN2 (UniProt Q8NCE0) -0.041
VPS51 (UniProt Q9UID3) 0.007
TXNRD1 isoform 7 (UniProt Q16881) 0.04
TMEM104 (UniProt Q8NE00) 0.001
UBAP2L (UniProt F8W726) -0.078
UBAP2L isoform 5 (UniProt Q14157) -0.007
TXN2 (UniProt Q99757) 0
TTI2 (UniProt Q6NXR4) 0.062
WDR61 (UniProt Q9GZS3) 0.009
TRAPPC8 (UniProt Q9Y2L5) 0.004
TUT4 (UniProt Q5TAX3) 0.066
UBE2E3 (UniProt Q969T4) -0.002
TOE1 (UniProt Q96GM8) 0.058
TRIM4 (UniProt Q9C037) 0.089
UBE4B isoform 4 (UniProt O95155) -0.03
TMTC3 (UniProt Q6ZXV5) 0.007
WASHC5 (UniProt Q12768) -0.041
VPS11 (UniProt Q9H270) 0.04
TRAM1 (UniProt Q15629) 0.145
VTA1 (UniProt Q9NP79) -0.005
UBE2J2 isoform 3 (UniProt Q8N2K1) -0.028

Source: the supplement of paper PMC10849652
